The panel holds about 79,000 compounds, 15% with a hit somewhere; the sample as a whole holds those more often. Values without a mark were called inactive. Active and inactive are the calls of the source. No stated cut-off is given here; in the data, active means growth inhibition above about 70%; inactive means the rest. Where a SMILES comes first, the peptide text is derived from it. [ ]: non-standard residue; d: D form. The star is where a group is joined. ξ: configuration not given here. ξNMe2Val = CC(C)C(C(=O)*)N(C)C; NMeV = CN[CH](C(=O)O)C(C)C; NHBn = c1ccc(CN*)cc1

The nature of test [1]: NCI Yeast Anticancer Drug Screen. Data for the rad50 strain (AID 155).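 Further: 0% = growth of vehicle-only cultures of the same strain.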 Particulars: S. cerevisiae rad50 strain growth inhibition; at 50.0 µM; hits give high values. The gist of the method:
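Growth of the mutant yeast was measured after compound exposure and referenced to vehicle-treated cultures.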

The nature of test [2]: NCI Yeast Anticancer Drug Screen. Data for the mec2-1 strain (AID 157). The note with it: S. cerevisiae mec2-1 strain, at 50.0 µM, hits give high values. A digest of the protocol: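 Test agents were screened against the mec2-1 yeast strain, with defined DNA repair or cell cycle alteration. Growth was scored as inhibition against vehicle-only controls.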
The nature of test [3]: NCI Yeast Anticancer Drug Screen. Data for the sgs1 mgt1 strain (AID 161).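 Further: 0% = growth of cultures given vehicle only.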 Particulars: S. cerevisiae sgs1 mgt1 strain, at 50.0 µM, hits give high values. A digest of the protocol: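 Inhibition of yeast growth, normalised to vehicle-treated controls, is reported for a strain bearing genetic alterations in DNA damage repair.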
Test [4] can be described thus: NCI Yeast Anticancer Drug Screen. Data for the cln2 rad14 strain (AID 165).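 Further: 0% = growth equal to vehicle treated cultures.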 Particulars: S. cerevisiae cln2 rad14 strain, at 50.0 µM, hits give high values. The gist of the method:
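Growth of compound-exposed yeast (cln2 rad14 genotype) measured and expressed as inhibition relative to vehicle.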

A short description of test [5]: NCI Yeast Anticancer Drug Screen. Data for the bub3 strain (AID 167). Particulars: S. cerevisiae bub3 mutant strain, at 50.0 µM, hits give high values. A digest of the protocol: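 Whole-cell yeast assay. The mutant strain was incubated with compounds, and growth inhibition was determined by comparison with vehicle-treated cells.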
The nature of test [6]: NCI Yeast Anticancer Drug Screen. Data for the mlh1 rad18 strain (AID 175). Particulars: S. cerevisiae mlh1 rad18 strain growth inhibition; at 50.0 µM; hits give high values. The gist of the method:
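In this whole-cell yeast screen, a strain with altered DNA damage repair is challenged with compound, and its growth is measured against matched vehicle-treated controls.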

For `OCN1CCC23c4c5ccc(O)c4OC2C(O)C=CC3C1C5` (stereo unspecified), the growth inhibition in test [1] is -4.75%; in test [2], -3.4%; in test [3] it was 3.35%; in test [4] it was -68.5%; in test [5] it was 20.1%; in test [6], -12%.
Take `O=C(CCl)Nc1ccccc1Cl`: the growth inhibition in test [1] is 39%; in test [2], 9.65%; in test [3], 25.9%; in test [4], 18.6%; in test [5], 55.8%; in test [6] it was 45.1%.
With `Cn1ccnc1C[N-]Cc1nccn1C.O=[N+]([O-])[O-].O=[N+]([O-])[O-].[Cu+2]`, the growth inhibition in test [1] is 18.2%; in test [2] it was 7.5%; in test [3], -1.35%; in test [4] it was 24.4%; in test [5], -5.35%; in test [6] it was 5.5%.
On to `N.N.N.N.N#N.N#N.[Cl-].[Os+6]`, for which the growth inhibition is -25.4% in test [1]; -24.1% in test [2]; -34.6% in test [3]; -7.95% in test [4]; -35.4% in test [5]; -39% in test [6].
For `CC1(C)CCCC(C)(C)N1[P-]C(=O)[P-]N1C(C)(C)CCCC1(C)C.[C-]#[O+].[C-]#[O+].[C-]#[O+].[C-]#[O+].[C-]#[O+].[C-]#[O+].[Fe].[Fe]` (stereo unspecified), the growth inhibition in test [1] was -11.2%; in test [2], 3.65%; in test [3] it was -2%; in test [4] it was 13.6%; in test [5] it was -5.7%; in test [6] it was 8.45%.
As to `COC1C(=[N+]=[N-])C(=O)NC(=O)N1C` (stereo unspecified), the growth inhibition was 21% in test [1]; -3.4% in test [2]; 34.9% in test [3]; -7.65% in test [4]; 20.3% in test [5]; 20.5% in test [6].
Turning to `CC(=O)OCC1OC(OC(C)=O)C(N(CCCl)CCCl)C(OC(C)=O)C1OC(C)=O` (stereo unspecified), the growth inhibition in test [1] is 2.2%; in test [2], 7%; in test [3], 6.75%; in test [4], 23.9%; in test [5] it was -2.25%; in test [6], -33.6%.
For `Nc1ccc(S(=O)(=O)c2ccc(NCN3C(=O)NC(=O)C(=O)C3=O)cc2)cc1`, the growth inhibition in test [1] is 24.9%; in test [2] it was 8.15%; in test [3], -11.4%; in test [4], 27.6%; in test [5], 13.6%; in test [6], 7.8%.
With `O=C(Nc1cccs1)c1c(O)[nH]c(=S)[nH]c1=O`, the growth inhibition in test [1] is -1.35%; in test [2] it was 20.9%; in test [3], 25.1%; in test [4] it was 16.8%; in test [5], 7.05%; in test [6], 4.5%.
For `CC(=O)c1ccccc1O.[Cr]`, the growth inhibition in test [1] is 3.05%; in test [2], -32.3%; in test [3] it was 19.3%; in test [4] it was 3.75%; in test [5], -18.3%; in test [6], 21.2%.
Turning to `O=P1(CCBr)NCCCO1` (stereo unspecified), the growth inhibition in test [1] was -5.25%; in test [2], 14.6%; in test [3] it was -3.6%; in test [4] it was -59.4%; in test [5], -10.4%; in test [6], 7.5%.
In the case of `CC(C)C(NC(=O)C(C(C)C)N(C)C)C(=O)N(C)C(C(=O)N1CCCC1C(=O)N1CCCC1C(=O)NCc1ccccc1)C(C)C` (stereo unspecified) (ξNMe2Val-V[NMeV]PP-NHBn; configuration not given here), the growth inhibition in test [1] was -18.3%; in test [2], -17.7%; in test [3], -22.9%; in test [4], 12%; in test [5] it was 3.55%; in test [6], -47%.
With `Oc1ccc(Nc2c3ccc(Cl)cc3nc3ccc(-c4ccccc4)cc23)cc1CN(CCCl)CCCl`, the growth inhibition was 98.4% (active) in test [1]; 98.7% (active) in test [2]; 98.8% (active) in test [3]; 98.3% (active) in test [4]; 93.5% (active) in test [5]; 97.5% (active) in test [6].
Regarding `ClC1=C(Cl)C2(Cl)C3C(C4(Cl)C(Cl)=C(Cl)C3(Cl)C4(Cl)Cl)C2(Cl)C1(Cl)Cl` (stereo unspecified), the growth inhibition was -1.7% in test [1]; -6.05% in test [2]; 9% in test [3]; -71% in test [4]; -2.4% in test [5]; -11.8% in test [6].
Take `CCOC(=O)C(Cc1ccc(N(CCCl)CCCl)cc1)NC(=O)CNC(C)=O` (stereo unspecified): the growth inhibition in test [1] was 2.4%; in test [2] it was -7.85%; in test [3], 14.7%; in test [4], 1.45%; in test [5], -10.4%; in test [6], 10.3%.
As for `Cc1nnc2cc3ccccc3cn12`, the growth inhibition in test [1] is 21%; in test [2] it was 9.45%; in test [3], 26.4%; in test [4], 9.45%; in test [5] it was 21.9%; in test [6], 18.1%.
For the compound `ClCCCBr`, the growth inhibition in test [1] is 29.2%; in test [2], -7.35%; in test [3], -10.8%; in test [4], 13.3%; in test [5], 24.4%; in test [6] it was 21.9%.
With `O=c1oc2cc(O)ccc2c(O)c1C(c1ccccn1)c1c(O)c2ccc(O)cc2oc1=O`, the growth inhibition in test [1] is 12.6%; in test [2] it was 9.15%; in test [3], -13.7%; in test [4], -1.85%; in test [5], -17.4%; in test [6] it was -52%.
For `ClCCN(CCCl)c1ccc(C2=Nc3cccc4cccc(c34)N2)cc1`, the growth inhibition in test [1] was 3.65%; in test [2], 9.8%; in test [3], 6.75%; in test [4] it was -0.25%; in test [5], -8.05%; in test [6], 5.05%.
As to `CNc1cc(Cl)c(C#N)c(Cl)c1`, the growth inhibition in test [1] was -2.6%; in test [2] it was -2.7%; in test [3] it was -0.7%; in test [4], -39.2%; in test [5], -24.6%; in test [6], 9.25%.
Take `COc1ccc(CC2OC3(CCCCC3)CC3CCCCN32)cc1` (stereo unspecified): the growth inhibition in test [1] is 23.2%; in test [2], 13.9%; in test [3], 11.5%; in test [4], 7.65%; in test [5], -5.6%; in test [6], 6%.

The values above are taken from PubChem BioAssay (NCI).
